Measurements from PubChem BioAssay AID540333 (Southern Research Specialized Biocontainment Screening …, 2011).
Hit rate of the full screen: of about 10,000 compounds, about 320 (3.2%) were called active. The full list was thinned out, with actives kept by preference. A number with no mark means an inactive call. Cut-off read from the data, not from the text of the source: active = CPE inhibition mostly above about 9.1% (no sharp cut-off); inactive = mostly below about 7.2%.

test: antivirals protecting cells from dengue CPE – CPE readout, HTS (AID 540333); details: Dengue virus CPE inhibition in host cells, at 20 µM; stronger effect = higher value

Row | Structure (SMILES) | CPE inhibition
1 | O=C(/C(=C\c1ccccc1)c1nc2ccccc2[nH]1)c1ccc(Cl)cc1 | inactive
2 | CC(=O)c1ccc(NC(=O)CN2C(=O)/C(=C/C(C)=C/c3ccccc3)SC2=S)cc1 | 0.22%
3 | Cc1ccc(NC(=O)CSc2nnc(CNC(=O)C34CC5CC(CC(C5)C3)C4)n2-c2ccc(F)cc2)cc1 | 5.74%
4 | COc1cccc(CN(C(=O)Cc2c[nH]c3ccccc23)C(C(=O)NC2CCCCC2)c2ccc(C)o2)c1 (stereo not drawn) | 3.12%
5 | Cc1ccc(-c2csc3nc(SCC(=O)N(C)C)n(Cc4ccccc4)c(=O)c23)cc1 | 21.1% (active)
6 | Cc1cccc(N2CCN(C(=S)NCc3ccco3)CC2)c1C | 0.45%
7 | Cc1cc(C)nc(NC(=NCCc2c[nH]c3ccccc23)NC(=O)Nc2ccc(Cl)c(Cl)c2)n1 | 7.48%
8 | COc1ccc(-n2c(SCc3ccc([N+](=O)[O-])cc3)nnc2-c2ccc(C)cc2)cc1 | 11.5%
9 | Cc1cccc(N2C(=O)C(Cc3ccccc3)NC2=S)c1 (stereo not drawn) | inactive
10 | COC(=O)c1c(NC(=O)CN2CCC3(O)CCCCC3C2c2ccccc2OC)sc(C)c1C (stereo not drawn) | 2.39%
11 | Cc1ccc(NC(=S)c2ccccc2)cc1 | inactive
12 | CCS(=O)(=O)c1nc(S(=O)(=O)c2ccc(Cl)cc2)c(N2CCc3ccccc3C2)s1 | 0.63%
13 | COc1ccc(C)cc1NC(=O)C(OC(=O)c1cc(C)oc1C)c1ccccc1 (stereo not drawn) | 1.23%
14 | c1cnc2cc(-c3ccsc3)ncc2c1 | 0.12%
15 | Cc1nc2sc(C(c3ccc(F)cc3)N3CCN(C(=O)c4ccco4)CC3)c(O)n2n1 (stereo not drawn) | 0.39%
16 | COc1ccc(C2OCC3(CO2)SC(=O)NC3=O)cc1 (stereo not drawn) | 0.47%
17 | COC(=O)c1cc([N+](=O)[O-])ccc1N1CCN(Cc2ccccc2)CC1 | 0.06%
18 | C/C(=N\NC(=O)c1cccc(S(=O)(=O)Nc2ccccc2Cl)c1)c1ccco1 | inactive
19 | O=C(CSc1ccc(Cl)cc1)Nc1ccc(-c2nc3ccccc3[nH]2)cc1 | 1%
20 | O=C(Nc1ccccc1)c1ccc(NCCc2ccccc2)c([N+](=O)[O-])c1 | 13.8% (active)

Row | Structure (SMILES) | CPE inhibition
21 | Cn1cc([N+](=O)[O-])c(C(=O)N/N=C/c2ccc([N+](=O)[O-])cc2)n1 | 0.11%
22 | CC(O)c1nc2ccccc2n1Cc1ccc([N+](=O)[O-])cc1 (stereo not drawn) | inactive
23 | CCOC(=O)C(C)(C)N(Cc1ccc(C)cc1)S(=O)(=O)c1ccc(Cl)c([N+](=O)[O-])c1 | 7.28% (active)
24 | O=S(=O)(NC1CCCCC1Oc1ccccc1)c1ccccc1 (stereo not drawn) | 3.28%
25 | COc1ccc(N=C2SC(CC(=O)Nc3ccccc3F)C(=O)N2Cc2ccco2)cc1 (stereo not drawn) | 0.295%
26 | CC1(C)C(C=C(Cl)Cl)C1C(=O)N(Cc1cccc(Cl)c1)C1CCS(=O)(=O)C1 (stereo not drawn) | 0.525%
27 | COc1cccc(-c2ncc3ccccc3c2COC(=O)c2ccc(C(C)(C)C)cc2)c1 | 15.2% (active)
28 | Cc1ccc(C(=O)Nc2nnc(SCC(=O)N3CCCc4ccccc43)s2)cc1 | 0.06%
29 | O=C1c2cccc(OCc3ccc(F)cc3)c2CCN1Cc1ccccc1 | 11.8% (active)
30 | Cc1ccc(-c2csc(NC(=S)NC(=O)c3cc4ccccc4o3)n2)cc1 | 1.54%
31 | CN(C)c1ccc(P(=O)(Nc2ccccc2)N2CCOCC2)c(NC(=O)c2cccs2)c1 (stereo not drawn) | 2.15%
32 | COc1ccc(N(C(=O)CS(=O)CC(=O)Nc2ccc(F)cc2)C(C(=O)NC2CCCCC2)c2cccs2)cc1 (stereo not drawn) | 0.1%
33 | COCCCN(C(=S)Nc1ccc(C)cc1Cl)C(C)c1ccncc1 (stereo not drawn) | inactive
34 | CC1CN(CC(=O)Nc2ccccc2Sc2ccccc2)CC(C)O1 (stereo not drawn) | 0.145%
35 | COc1cc(/C=C2\SC(N)=NC2=O)ccc1OCC(=O)Nc1ccc(C)cc1 | 1.51%
36 | Cc1ccc(-n2c(SCC(=O)NCCN3C(=O)CSC3=O)nnc2-c2cccc(C)c2)cc1 | 0.355%
37 | Cc1cc(C)nc(NC(=NCCc2c[nH]c3ccccc23)NC(=O)Nc2ccccc2)n1 | 13.5% (active)
38 | CCCc1nnc(NC(=O)CCC(=O)N2CCN(C3c4ccccc4-c4ccccc43)CC2)s1 | inactive
39 | CCN(C(=O)COC(=O)c1cc(NS(=O)(=O)c2ccc(Cl)c([N+](=O)[O-])c2)ccc1O)C1CCCCC1 | 17.4% (active)
40 | Cc1cccn2c(=O)c(/C=C(\C#N)C(=O)NC3CCS(=O)(=O)C3)c(N3CCC(C(N)=O)CC3)nc12 (stereo not drawn) | 0.15%

Row | Structure (SMILES) | CPE inhibition
41 | O=S(=O)(NCCCc1ccccc1)c1cccc2nsnc12 | 0.135%
42 | Cc1ccc(Cn2c(SCC(=O)N3CC(=O)Nc4ccccc43)nc3ccccc3c2=O)cc1 | 22.3% (active)
43 | CCOC(=O)c1cc(-c2ccccc2)sc1NC(=O)C(C)Sc1nnc(N)s1 (stereo not drawn) | 19% (active)
44 | CCCCNC(=O)c1onc(CSc2ccccn2)c1C(=O)NCCCC | 1.85%
45 | Cc1nnc(SCc2cc(=O)oc3ccc4ccccc4c23)n1Cc1ccccc1 | inactive
46 | COc1cccc(NC(=S)NNC(=O)Cn2nc(C(F)(F)F)cc2C)c1 | inactive
47 | Cc1ccc(NC(=O)COC(=O)C2(c3ccc(Cl)cc3)CCCC2)cc1 | 10.5% (active)
48 | Cc1cc(C)nc(Sc2ccc([N+](=O)[O-])cc2[N+](=O)[O-])n1 | 14.6% (active)
49 | Cc1nc2ccc(C(=O)O)cc2nc1C | 0.025%
50 | O=C(NC(=S)NC1CCSC1=O)c1cccs1 (stereo not drawn) | 12.2% (active)
51 | Cc1ccc(/C=C/C(=O)NCCCN2CCN(CCCNC(=O)/C=C/c3ccc(C)o3)CC2)o1 | 0.03%
52 | Cc1ccc(OCC(=O)Nc2cc(S(=O)(=O)N3CCCCC3)ccc2C)c([N+](=O)[O-])n1 | 3.06%
53 | O=C(c1cc(-c2ccccc2)nn1CC1CC(c2cccnc2)=NO1)N1CCOCC1 (stereo not drawn) | 0.185%
54 | CNC(=O)/C(C#N)=C/c1c(N(Cc2ccccc2)Cc2ccccc2)nc2c(C)cccn2c1=O | 17% (active)
55 | COc1cc2cc(CN(Cc3cccs3)C(=S)Nc3ccccc3)c(=O)[nH]c2cc1OC | 6.21%
56 | COc1ccccc1N(CC(=O)N/N=C/c1c(O)ccc2ccccc12)S(C)(=O)=O | 0.02%
57 | O=C(COC(=O)c1cc(-c2ccccc2Cl)nc2ccccc12)Nc1ncc(C(F)(F)F)cc1Cl | inactive
58 | N#Cc1ccc(COC(=O)CSc2nnc(N)s2)cc1 | 0.615%
